In experiment [1] the target is Mast/stem cell growth factor receptor Kit (Homo sapiens) (UniProt P10721). To be noted: at 1 µM.
Experiment [2] deals with Mast/stem cell growth factor receptor Kit (Homo sapiens), P10721 [D816V]. Conditions: at 0.1 µM.
Experiment [3] shares this test system. Conditions: at 1 µM.
The subject of experiment [4] is Mast/stem cell growth factor receptor Kit (Homo sapiens), P10721 [T670I]. To be noted: at 0.1 µM.
The test system is the same in experiment [5]. To be noted: at 1 µM.
In experiment [6] the test system is Mast/stem cell growth factor receptor Kit (Homo sapiens), P10721 [V560G]. To be noted: at 0.1 µM.
For experiment [7] the test system is unchanged. Conditions: at 1 µM.
For experiment [8], the target named is Tyrosine-protein kinase Lck (Homo sapiens) (UniProt P06239). To be noted: at 0.1 µM.
Experiment [9] has the same target. Conditions: at 1 µM.
Experiment [10] concerns the target Leukocyte tyrosine kinase receptor (Homo sapiens) (UniProt P29376). Conditions: at 0.1 µM.
Experiment [11] has the same target. To be noted: at 1 µM.
Experiment [12] addresses Tyrosine-protein kinase Lyn (Homo sapiens) (UniProt P07948). To be noted: at 0.1 µM.
Experiment [13] shares this target. Conditions: at 1 µM.
The target is the same in experiment [14]. Conditions: at 0.1 µM. The source holds these as a separate data set.
Experiment [15] has the same target. To be noted: at 1 µM. This is another data set of the same source.
In experiment [16] the target is T1, Tyrosine-protein kinase Mer (Homo sapiens) (UniProt Q12866).
T1 sequence (whole entry): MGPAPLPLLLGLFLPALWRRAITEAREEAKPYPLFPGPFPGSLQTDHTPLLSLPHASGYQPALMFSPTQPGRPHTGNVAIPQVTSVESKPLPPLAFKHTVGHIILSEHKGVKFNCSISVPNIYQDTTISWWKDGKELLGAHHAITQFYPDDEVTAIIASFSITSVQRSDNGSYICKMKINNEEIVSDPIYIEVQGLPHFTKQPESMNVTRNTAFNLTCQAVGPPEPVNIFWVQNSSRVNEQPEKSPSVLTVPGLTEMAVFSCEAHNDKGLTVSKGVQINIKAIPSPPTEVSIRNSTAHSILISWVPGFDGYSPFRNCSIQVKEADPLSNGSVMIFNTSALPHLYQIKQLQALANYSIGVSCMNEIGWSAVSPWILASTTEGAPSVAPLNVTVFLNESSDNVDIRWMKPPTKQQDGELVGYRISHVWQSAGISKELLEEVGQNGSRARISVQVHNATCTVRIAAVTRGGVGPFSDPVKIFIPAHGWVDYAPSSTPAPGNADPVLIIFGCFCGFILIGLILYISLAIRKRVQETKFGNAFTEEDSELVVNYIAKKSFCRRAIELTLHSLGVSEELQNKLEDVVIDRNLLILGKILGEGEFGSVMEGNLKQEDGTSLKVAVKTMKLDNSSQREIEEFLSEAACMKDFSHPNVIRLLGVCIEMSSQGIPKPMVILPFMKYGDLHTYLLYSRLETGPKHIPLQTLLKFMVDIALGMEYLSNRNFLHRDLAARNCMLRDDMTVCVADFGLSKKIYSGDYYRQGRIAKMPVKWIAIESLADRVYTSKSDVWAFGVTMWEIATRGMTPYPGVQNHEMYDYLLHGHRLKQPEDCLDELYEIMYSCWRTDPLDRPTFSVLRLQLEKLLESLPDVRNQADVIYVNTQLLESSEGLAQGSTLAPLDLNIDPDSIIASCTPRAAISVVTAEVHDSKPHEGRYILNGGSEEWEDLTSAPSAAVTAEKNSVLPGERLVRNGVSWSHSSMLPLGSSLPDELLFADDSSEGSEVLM
Conditions: at 0.1 µM.

In experiment [17] the target is T1, Tyrosine-protein kinase Mer (Homo sapiens). To be noted: at 1 µM.
Experiment [18] concerns the target Hepatocyte growth factor receptor (Homo sapiens) (UniProt P08581). Conditions: at 0.1 µM.
Experiment [19] shares this target. To be noted: at 1 µM.
The target of experiment [20] is T2, Muscle, skeletal receptor tyrosine-protein kinase (Homo sapiens) (UniProt O15146).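 Note: values are mean inhibition of MuSK from the GSK PKIS kinase screening panel.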
T2 sequence (whole entry): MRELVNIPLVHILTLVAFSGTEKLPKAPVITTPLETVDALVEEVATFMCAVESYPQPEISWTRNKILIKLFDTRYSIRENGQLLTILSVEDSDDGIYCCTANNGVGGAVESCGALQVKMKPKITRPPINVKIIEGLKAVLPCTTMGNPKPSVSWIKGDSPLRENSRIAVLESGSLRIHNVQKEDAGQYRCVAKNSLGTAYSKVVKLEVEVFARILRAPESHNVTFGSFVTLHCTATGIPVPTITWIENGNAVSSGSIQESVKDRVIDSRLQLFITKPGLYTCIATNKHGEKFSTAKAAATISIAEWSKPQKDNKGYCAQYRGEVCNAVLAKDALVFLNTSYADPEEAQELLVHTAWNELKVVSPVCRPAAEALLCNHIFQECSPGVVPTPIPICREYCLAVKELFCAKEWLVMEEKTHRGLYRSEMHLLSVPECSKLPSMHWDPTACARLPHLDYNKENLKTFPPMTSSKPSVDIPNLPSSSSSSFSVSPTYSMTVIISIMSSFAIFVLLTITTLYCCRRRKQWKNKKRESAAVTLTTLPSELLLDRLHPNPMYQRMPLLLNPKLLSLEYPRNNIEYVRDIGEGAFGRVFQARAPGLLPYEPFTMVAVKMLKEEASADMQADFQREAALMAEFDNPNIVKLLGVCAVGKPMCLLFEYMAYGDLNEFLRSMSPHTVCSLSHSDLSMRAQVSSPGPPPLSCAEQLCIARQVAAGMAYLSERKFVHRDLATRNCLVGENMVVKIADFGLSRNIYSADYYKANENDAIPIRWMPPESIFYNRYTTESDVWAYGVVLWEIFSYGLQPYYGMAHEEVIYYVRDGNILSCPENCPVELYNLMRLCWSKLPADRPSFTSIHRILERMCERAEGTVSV
Conditions: at 0.1 µM.

Mast/stem cell growth factor receptor Kit (Homo sapiens), P10721 [D816V], sequence (P10721 whole entry D816V): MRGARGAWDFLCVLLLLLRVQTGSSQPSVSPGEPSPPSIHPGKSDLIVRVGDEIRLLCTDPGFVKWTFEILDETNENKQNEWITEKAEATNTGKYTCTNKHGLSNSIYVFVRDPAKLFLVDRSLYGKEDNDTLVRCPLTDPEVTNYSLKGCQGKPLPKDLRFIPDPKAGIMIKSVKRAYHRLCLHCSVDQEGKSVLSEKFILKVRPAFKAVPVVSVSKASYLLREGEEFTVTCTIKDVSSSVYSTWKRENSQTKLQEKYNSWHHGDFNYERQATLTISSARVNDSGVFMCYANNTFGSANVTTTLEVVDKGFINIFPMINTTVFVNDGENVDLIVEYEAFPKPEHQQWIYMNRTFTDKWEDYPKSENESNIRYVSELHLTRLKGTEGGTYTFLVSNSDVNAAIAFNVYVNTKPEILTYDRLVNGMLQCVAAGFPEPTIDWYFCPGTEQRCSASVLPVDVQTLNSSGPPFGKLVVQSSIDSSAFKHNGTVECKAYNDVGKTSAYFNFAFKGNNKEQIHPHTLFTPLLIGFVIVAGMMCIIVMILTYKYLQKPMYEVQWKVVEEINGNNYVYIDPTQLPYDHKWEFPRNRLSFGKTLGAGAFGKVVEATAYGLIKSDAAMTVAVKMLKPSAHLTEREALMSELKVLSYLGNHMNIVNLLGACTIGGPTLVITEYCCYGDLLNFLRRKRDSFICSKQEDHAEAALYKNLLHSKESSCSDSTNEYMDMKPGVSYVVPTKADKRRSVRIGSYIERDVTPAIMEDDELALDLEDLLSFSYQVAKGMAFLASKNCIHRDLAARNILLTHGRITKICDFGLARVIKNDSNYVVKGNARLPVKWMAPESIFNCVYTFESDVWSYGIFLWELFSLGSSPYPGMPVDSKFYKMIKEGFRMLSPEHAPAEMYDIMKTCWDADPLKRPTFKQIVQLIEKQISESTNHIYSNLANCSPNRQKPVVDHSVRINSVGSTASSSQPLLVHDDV
Tyrosine-protein kinase Lyn (Homo sapiens), sequence (P07948 2-512 limits assumed): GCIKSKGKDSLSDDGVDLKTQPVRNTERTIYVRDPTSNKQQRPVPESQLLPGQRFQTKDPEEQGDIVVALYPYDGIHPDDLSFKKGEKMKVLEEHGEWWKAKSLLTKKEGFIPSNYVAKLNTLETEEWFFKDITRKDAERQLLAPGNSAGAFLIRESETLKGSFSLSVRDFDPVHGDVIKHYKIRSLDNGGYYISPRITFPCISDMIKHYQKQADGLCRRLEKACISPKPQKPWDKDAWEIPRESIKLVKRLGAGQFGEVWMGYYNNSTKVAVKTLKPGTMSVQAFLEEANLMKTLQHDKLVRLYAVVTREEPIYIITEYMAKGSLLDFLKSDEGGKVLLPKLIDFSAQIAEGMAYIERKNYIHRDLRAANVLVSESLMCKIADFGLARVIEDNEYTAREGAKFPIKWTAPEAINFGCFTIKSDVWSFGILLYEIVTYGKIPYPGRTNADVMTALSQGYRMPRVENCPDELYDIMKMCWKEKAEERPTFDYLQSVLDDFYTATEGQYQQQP
Mast/stem cell growth factor receptor Kit (Homo sapiens), P10721 [T670I], sequence (P10721 whole entry T670I): as the sequence (P10721 whole entry D816V) above, with T670I, V816D counted along it
Tyrosine-protein kinase Lck (Homo sapiens), sequence (P06239 2-509 limits assumed): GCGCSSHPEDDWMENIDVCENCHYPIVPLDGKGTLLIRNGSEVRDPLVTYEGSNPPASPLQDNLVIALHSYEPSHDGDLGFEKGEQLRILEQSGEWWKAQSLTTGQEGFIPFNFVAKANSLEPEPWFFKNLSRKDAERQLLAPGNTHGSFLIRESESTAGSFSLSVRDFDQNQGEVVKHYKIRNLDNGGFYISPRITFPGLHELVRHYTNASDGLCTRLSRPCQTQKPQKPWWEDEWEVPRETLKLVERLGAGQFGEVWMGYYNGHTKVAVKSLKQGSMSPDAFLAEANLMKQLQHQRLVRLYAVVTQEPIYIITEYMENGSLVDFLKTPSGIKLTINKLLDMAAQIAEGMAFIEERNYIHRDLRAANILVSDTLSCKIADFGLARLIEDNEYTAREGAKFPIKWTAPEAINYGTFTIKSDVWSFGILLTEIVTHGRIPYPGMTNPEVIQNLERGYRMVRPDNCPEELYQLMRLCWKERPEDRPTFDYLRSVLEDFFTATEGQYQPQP
Leukocyte tyrosine kinase receptor (Homo sapiens), sequence (P29376 whole entry): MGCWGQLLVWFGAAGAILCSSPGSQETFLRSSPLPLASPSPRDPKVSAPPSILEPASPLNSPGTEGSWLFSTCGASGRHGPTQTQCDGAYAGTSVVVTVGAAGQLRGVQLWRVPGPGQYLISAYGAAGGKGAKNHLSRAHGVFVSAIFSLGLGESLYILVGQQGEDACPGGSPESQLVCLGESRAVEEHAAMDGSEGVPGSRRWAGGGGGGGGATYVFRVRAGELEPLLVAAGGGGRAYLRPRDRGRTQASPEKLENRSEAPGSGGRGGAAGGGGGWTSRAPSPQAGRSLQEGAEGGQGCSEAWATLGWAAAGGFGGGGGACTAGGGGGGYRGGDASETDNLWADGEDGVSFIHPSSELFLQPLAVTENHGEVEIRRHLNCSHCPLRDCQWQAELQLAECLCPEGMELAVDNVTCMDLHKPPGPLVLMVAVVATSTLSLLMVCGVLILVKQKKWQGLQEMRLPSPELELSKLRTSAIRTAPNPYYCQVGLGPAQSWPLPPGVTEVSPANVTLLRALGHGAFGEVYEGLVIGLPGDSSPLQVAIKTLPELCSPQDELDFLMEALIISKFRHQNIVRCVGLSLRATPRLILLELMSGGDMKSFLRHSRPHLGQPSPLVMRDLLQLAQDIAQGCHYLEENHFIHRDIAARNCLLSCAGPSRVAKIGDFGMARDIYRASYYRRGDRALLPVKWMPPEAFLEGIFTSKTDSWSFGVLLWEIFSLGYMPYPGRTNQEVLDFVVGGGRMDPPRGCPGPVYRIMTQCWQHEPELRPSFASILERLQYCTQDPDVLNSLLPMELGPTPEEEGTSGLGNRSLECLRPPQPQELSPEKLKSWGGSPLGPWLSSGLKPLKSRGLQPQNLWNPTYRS
Mast/stem cell growth factor receptor Kit (Homo sapiens), P10721 [V560G], sequence (P10721 whole entry V560G): as the sequence (P10721 whole entry D816V) above, with V560G, V816D counted along it
Hepatocyte growth factor receptor (Homo sapiens), sequence (P08581 whole entry): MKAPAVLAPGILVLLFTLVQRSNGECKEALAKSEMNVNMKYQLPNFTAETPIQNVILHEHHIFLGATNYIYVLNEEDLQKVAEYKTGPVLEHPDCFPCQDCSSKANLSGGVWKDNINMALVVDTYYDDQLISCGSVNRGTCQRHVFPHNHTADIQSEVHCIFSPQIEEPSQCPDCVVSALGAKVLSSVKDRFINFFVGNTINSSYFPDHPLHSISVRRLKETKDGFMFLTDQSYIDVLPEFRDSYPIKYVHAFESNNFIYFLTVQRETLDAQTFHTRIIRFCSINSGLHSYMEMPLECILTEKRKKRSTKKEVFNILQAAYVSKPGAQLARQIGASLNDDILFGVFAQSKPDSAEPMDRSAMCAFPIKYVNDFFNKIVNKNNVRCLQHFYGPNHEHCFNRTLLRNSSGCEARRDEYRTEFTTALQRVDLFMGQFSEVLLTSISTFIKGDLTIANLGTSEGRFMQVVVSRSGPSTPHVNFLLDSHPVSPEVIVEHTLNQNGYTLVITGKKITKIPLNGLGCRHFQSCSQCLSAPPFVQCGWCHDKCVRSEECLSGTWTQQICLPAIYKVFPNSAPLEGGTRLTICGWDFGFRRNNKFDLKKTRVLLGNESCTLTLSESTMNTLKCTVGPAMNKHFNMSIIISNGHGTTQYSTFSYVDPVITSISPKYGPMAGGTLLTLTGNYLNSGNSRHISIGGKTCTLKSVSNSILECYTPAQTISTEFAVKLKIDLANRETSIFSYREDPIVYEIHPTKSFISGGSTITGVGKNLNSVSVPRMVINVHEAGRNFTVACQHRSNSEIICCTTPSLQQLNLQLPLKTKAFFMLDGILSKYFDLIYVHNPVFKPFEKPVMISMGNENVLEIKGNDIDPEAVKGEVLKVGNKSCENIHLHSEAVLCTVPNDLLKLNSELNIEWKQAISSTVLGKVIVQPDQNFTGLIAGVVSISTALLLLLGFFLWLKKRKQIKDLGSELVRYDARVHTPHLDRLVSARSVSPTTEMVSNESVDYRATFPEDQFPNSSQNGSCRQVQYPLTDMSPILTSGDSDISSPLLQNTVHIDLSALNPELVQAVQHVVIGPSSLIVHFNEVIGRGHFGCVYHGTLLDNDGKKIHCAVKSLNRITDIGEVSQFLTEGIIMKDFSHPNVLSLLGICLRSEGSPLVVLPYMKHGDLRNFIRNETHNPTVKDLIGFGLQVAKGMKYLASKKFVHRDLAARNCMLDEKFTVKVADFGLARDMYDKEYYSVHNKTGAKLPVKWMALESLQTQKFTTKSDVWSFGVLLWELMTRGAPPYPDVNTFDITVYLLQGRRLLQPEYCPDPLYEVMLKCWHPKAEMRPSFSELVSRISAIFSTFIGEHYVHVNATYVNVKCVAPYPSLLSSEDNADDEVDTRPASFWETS
Mast/stem cell growth factor receptor Kit (Homo sapiens), sequence (P10721 whole entry): as the sequence (P10721 whole entry D816V) above, with V816D counted along it

`CCc1ccc(Oc2nccc(-c3c(-c4ccc(F)cc4)ncn3C3CCNCC3)n2)cc1`: the inhibition in experiment [1] was 3.31%; in experiment [2], 4.91%; in experiment [3] it was 1.86%; in experiment [4], 2.54%; in [5] it was 2.33%; in experiment [6] it was -1.42%. Moreover, the inhibition was -1.63% in experiment [7]; 3.37% in experiment [8]; 6.55% in experiment [9]; 2.71% in experiment [10]; 2.68% in experiment [11]; 5.24% in [12]. Besides, the inhibition in [13] worked out at 6.76%; in experiment [14], 1.59%; in [15] it was 3.26%; in [16], 2.01%; in [17], 3.05%; in experiment [18], 5.76%. In addition, the inhibition was 3.25% in experiment [19] and 3.3% in experiment [20].

For the molecule `CCN(CC)Cc1ccc(Nc2nccc(-c3cnn4ncccc34)n2)cc1`, the inhibition in [1] turned out to be 93.1%; in experiment [2], 1.8%; in experiment [3], 4.13%; in experiment [4] it was 19.4%; in experiment [5], 80.9%; in experiment [6], 8.63%. Moreover, the inhibition in experiment [7] is 61.5%; in experiment [8] it was 1.35%; in experiment [9], 15.3%; in experiment [10] it was 4.48%; in [11], 9.98%; in [12], 3.53%. The inhibition amounted to 11.8% in experiment [13]; 2.02% in experiment [14]; 9.31% in experiment [15]; 2.93% in [16]; 9.85% in experiment [17]; 7.6% in experiment [18]. Further, the inhibition in experiment [19] was determined as 10.4%; in experiment [20], 6.42%.

For `O=C(NCC1CC1)c1ccc(-c2cccc(C(=O)NC3CC3)c2)cc1`, the inhibition is 3.45% in experiment [1]; 2.24% in [2]; -0.44% in experiment [3]; 3.77% in [4]; -2.45% in experiment [5]; 3.49% in experiment [6]. For the same molecule, the inhibition in [7] is 5.84%; in experiment [8], 1.74%; in experiment [9], 4.51%; in experiment [10] it was 1.6%; in experiment [11] it was -0.6%; in experiment [12] it was 0.78%. For the same molecule, the inhibition in experiment [13] worked out at 1.7%; in experiment [14] it was 0.33%; in [15] it was 2.4%; in experiment [16] it was 0.92%; in experiment [17], 3.13%; in experiment [18], 5.94%. For the same molecule, the results for the inhibition in [19] and in [20] were -2.79% and 6.72%, respectively.

Turning to `O=C(Nc1n[nH]c2nc(-c3ccc(O)cc3)c(Br)cc12)C1CC1`, the inhibition was 63.1% in [1]; 9.03% in experiment [2]; 10.1% in [3]; 3.13% in [4]; 4.94% in experiment [5]; 2.07% in experiment [6]. The inhibition in experiment [7] is 10.8%; in [8], 6.75%; in [9] it was 22.2%; in experiment [10] it was 62.8%; in experiment [11], 91.6%; in experiment [12], 9.57%. Also, the inhibition in experiment [13] was determined as 16.2%; in experiment [14] it was 6.94%; in experiment [15], 13%; in experiment [16] it was 1.7%; in experiment [17] it was 8.16%; in experiment [18], 4.98%. Moreover, the inhibition in experiment [19] came out at 10.9%; in experiment [20], 4.48%.

`COc1cccc(-n2cnc3c(N/N=C/c4ccncc4)ncnc32)c1`: the inhibition in experiment [1] was 83.4%; in [2], 0.1%; in experiment [3], 3.79%; in experiment [4] it was -2.23%; in experiment [5], 6.36%; in experiment [6] it was 3.15%. The inhibition was 18.8% in experiment [7]; 3.69% in experiment [8]; 29.3% in [9]; -1.69% in [10]; 0.9% in experiment [11]; 7.17% in [12]. Further, the inhibition in [13] was 47.2%; in experiment [14] it was 6.07%; in experiment [15], 41.6%; in [16] it was 0.12%; in [17], 4.47%; in experiment [18], 0.87%. In addition, the inhibition in [19] worked out at 6.87%; in [20], 2.4%.

Turning to `NC(=O)c1cc(-c2ccncc2)cc(-c2ccccc2)c1N`, the inhibition came to 75.5% in experiment [1]; 6.4% in [2]; 6.94% in [3]; 3.99% in experiment [4]; 4.83% in experiment [5]; 2.91% in experiment [6]. In addition, the inhibition in experiment [7] was determined as 25.1%; in experiment [8], 7.95%; in experiment [9] it was 41.6%; in experiment [10] it was 5.44%; in experiment [11] it was 6.16%; in [12], 11.7%. Moreover, the inhibition in experiment [13] came out at 48.8%; in experiment [14] it was 10%; in [15] it was 43%; in experiment [16], 1.28%; in experiment [17], 3.16%; in experiment [18], 0.99%. The inhibition in experiment [19] was 3.43%; in experiment [20], 2.46%.

As a reminder, the inhibition is the drop in the measured response relative to a control, in per cent.

Values taken from ChEMBL document CHEMBL1961873, “Compounds: GSK PKIS; Assays: Nanosyn kinase panel” (2012).
